The values that follow come from PubChem BioAssay (NCI).

About 79,000 compounds went through this panel and 15% of them were active in at least one assay; those are over-represented in the sample as a whole. Activity calls are given as the source filed them. Rule as the data show it: active = growth inhibition above about 70%; inactive = the rest.

A short description of this assay: NCI Yeast Anticancer Drug Screen. Data for the rad50 strain (AID 155).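 Also: 0% = growth of vehicle-only cultures of the same strain.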 Particulars: S. cerevisiae rad50 strain growth inhibition; at 50.0 µM; stronger effect = higher value. A digest of the protocol: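 Vehicle-treated cultures provide the reference for the growth inhibition reported for compound-exposed, repair-deficient yeast.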
`C(=C\c1ccc(OCc2ccccc2)cc1)/c1ccc(OCc2ccccc2)cc1`: the growth inhibition was -5.5% (inactive). In the case of `C=CCNC(=O)N(CCC)CCCCC(NC(C)=O)C(=O)NCc1ccccc1` (centres undefined) it was 11.5% (inactive). In the case of `CC1(C)OC(=O)C(=Cc2cccc3ccc4ccccc4c23)C(=O)O1`, the growth inhibition was 31.9% (inactive). The same measure for `CC1(C)C2CCC3CC(CCC#N)CCC3C21C#N` (centres undefined): -32.2% (inactive); for `Cc1ccc(S(=O)(=O)OCC(c2ccccc2)C(F)(F)F)cc1` (centres undefined): -3.25% (inactive); for `CC(NC(=O)C(C)(C)C)c1ccc2c(c1)OCCO2` (centres undefined): -4.45% (inactive). In the case of `CCCCC1CCC2CCCCC2C1` (centres undefined), the growth inhibition is 3.4% (inactive).

For the molecule `CCOC(=O)NC(=O)CC#N`, the growth inhibition was -5.5% (inactive). The same measure for `Fc1ccc(N2C(c3ccccc3)=N[C@@H](N3CCOCC3)[C@@H]2N2CCOCC2)cc1`: 21.4% (inactive); for `C(=C/c1ccccc1)/CN1CCCCC1`: 29.4% (inactive). The same measure for `O=C(O)C1C(CCl)=C1CCl`: -15.8% (inactive); for `CC(OC(C(O)C=O)C(O)C(O)CO)C(=O)N[C@@H](C)C(=O)O` (some centres undefined): 6.1% (inactive).

With `CC1(C)C2C/C(=N/O)C(=O)C1C2` (centres undefined), the growth inhibition was -4.5% (inactive). The same measure for `C/C(O)=C(\C=N\C(=S)N=Nc1c(O)[nH]c2ccccc12)C(=O)Nc1ccccc1C`: 51.5% (inactive); for `CC(CN(C)C)/C(=N\Nc1ccccc1)c1ccccc1` (centres undefined): 16.5% (inactive); for `COc1ccc(/C=N/CCl)cc1`: -1.55% (inactive). In the case of `CCC(=O)N(C)c1ccccc1` it was 22.4% (inactive); in that of `CNC(=O)n1cnc2ccccc21`, 33.2% (inactive).

In the case of `CCCCCCCCCCCCCCCCc1c(C(=O)OC)nc(NN)[nH]c1=O`, the growth inhibition is -6.3% (inactive).
